Measured values: PubChem BioAssay (NCATS)
Results filed as inconclusive are left out. Calls of active or inactive are those of the source. The call rests on the fitted dose curve; in most records, active means well fitted curve in the direction sought with a large enough effect; inconclusive means small, poorly fitted or top-dose-only effect, or another doubt; inactive means no such curve, though single readings can be large; an effect the other way counts as inactive or inconclusive.

How the values were obtained:
HEK293 = assay: Cytotoxic Profiling of Annotated Libraries Using Quantitative High-Throughput Screening (AID 1296008); settings: Five cell lines viability, CellTiter-Glo ATP luminescence, 48-72 h; max response: active compounds read low; further: nearly all actives have a fitted effect of over 60% in size
In short: (§1)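 Cells exposed to compounds for 48 or 72 hr at 37 degrees Celsius. Viability read as ATP-coupled luminescence with CellTiter-Glo after 10 min at room temperature.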

KB-3-1 = assay: as above; settings: Five cell lines viability, CellTiter-Glo ATP luminescence, 48-72 h; max response: active compounds read low
In short: as §1

NIH3T3 = assay: as above; settings: Five cell lines viability, CellTiter-Glo ATP luminescence, 48-72 h; max response: active compounds read low
In short: as §1

C33A = assay: Primary qHTS to identify gynecologic anti-cancer compounds using libraries of approved drugs and bioactive compounds (AID 1345084); settings: Gynecologic cancer cell panel viability, ATPlite luminescence, 48 h; series mostly up to 57.5 µM; further: nearly all actives have a fitted effect of over 55% in size
In short: (§2)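 ATP-based viability (ATPlite), 1,000 cells/well, 16 h pre-incubation, 48 h compound at 37 C, 5% CO2, 15 min RT before read.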

CASKI = assay: as above; settings: Gynecologic cancer cell panel viability, ATPlite luminescence, 48 h; series mostly up to 57.5 µM
In short: as §2

Es-2 = assay: as above; settings: Gynecologic cancer cell panel viability, ATPlite luminescence, 48 h; series mostly up to 57.5 µM
In short: as §2

CAOV3 = assay: as above; settings: Gynecologic cancer cell panel viability, ATPlite luminescence, 48 h; series mostly up to 57.5 µM
In short: as §2

Hek293T = assay: as above; settings: Gynecologic cancer cell panel viability, ATPlite luminescence, 48 h, control line for the selectivity index; series mostly up to 57.5 µM
In short: as §2

JEG-3 = assay: as above; settings: Gynecologic cancer cell panel viability, ATPlite luminescence, 48 h; series mostly up to 57.5 µM
In short: as §2

HeLa = assay: as above; settings: Gynecologic cancer cell panel viability, ATPlite luminescence, 48 h; series mostly up to 57.5 µM
In short: as §2
On the % scale 0 is the no-effect control and ±100 the full control effect; potency means the concentration at half of the fitted maximal effect.

Cc1cc(Nc2cc(N3CCN(C)CC3)nc(/C=C/c3ccccc3)n2)n[nH]1
active: Potency (HEK293) 3.66 µM | Potency (KB-3-1) 1.16 µM | Potency (NIH3T3) 2.31 µM | Potency (C33A) 28.2 µM | Potency (CASKI) 3.55 µM
inactive: Potency (Es-2)

CCN1CCN(Cc2ccc(Nc3ncc(F)c(-c4cc(F)c5nc(C)n(C(C)C)c5c4)n3)nc2)CC1
inactive: max response (NIH3T3) 1.34% | Potency (C33A) | Potency (CAOV3) | Potency (CASKI) | Potency (Es-2) | Potency (Hek293T) | Potency (JEG-3)
active: Potency (HEK293) 3.66 µM | Potency (KB-3-1) 6.51 µM

O=C(Nc1ccc(-c2ccncc2)cc1)N[C@H](CO)c1ccccc1
inactive: max response (HEK293) -14.1% | outcome (KB-3-1) | max response (NIH3T3) -5.95% | Potency (C33A) | Potency (CAOV3) | Potency (CASKI) | Potency (Es-2) | Potency (HeLa) | Potency (Hek293T) | Potency (JEG-3)

CC(=O)O[C@H]1C[C@@]2(C)[C@@H](CC[C@H]3[C@@]4(C)C=CC(=O)[C@@H](C)[C@@H]4[C@H](O)C(=O)[C@@]32C)/C1=C(/CCC=C(C)C)C(=O)O
inactive: max response (HEK293) -6.72% | max response (KB-3-1) 4.45% | max response (NIH3T3) -3.01% | Potency (C33A) | Potency (CAOV3) | Potency (CASKI) | Potency (Es-2) | Potency (HeLa) | Potency (Hek293T) | Potency (JEG-3)

CC(=O)O[C@H]1C(=O)[C@@]2(C)[C@H]([C@H](OC(=O)c3ccccc3)[C@]3(O)C[C@H](OC(=O)[C@H](O)[C@@H](NC(=O)c4ccccc4)c4ccccc4)C(C)=C1C3(C)C)[C@]1(OC(C)=O)CO[C@@H]1C[C@@H]2O
inactive: activity change, negative = cytotoxicity (C33A) -4.13% [at 11.6 µM] | activity change, negative = cytotoxicity (CAOV3) -17.1% [at 11.6 µM]
active: Potency (HEK293) 0.0055 µM | Potency (KB-3-1) 0.0098 µM | Potency (NIH3T3) 0.031 µM | Potency (Es-2) 0.126 µM | Potency (HeLa) 0.0316 µM

Cc1cccc2c1NC(=O)C2(c1ccc(O)cc1)c1ccc(O)cc1
inactive: max response (HEK293) -20.9% | max response (KB-3-1) -4.45% | max response (NIH3T3) -15.5% | Potency (C33A) | Potency (CAOV3) | Potency (CASKI) | Potency (Es-2) | Potency (JEG-3)

N#Cc1c(Oc2ccc(F)c(NC(=O)Cc3cccc(C(F)(F)F)c3)c2)ccc2nc(NC(=O)C3CC3)sc12
active: Potency (HEK293) 1.3 µM | Potency (KB-3-1) 16.4 µM | Potency (NIH3T3) 1.46 µM | Potency (Es-2) 5.62 µM | Potency (HeLa) 10 µM
inactive: Potency (C33A)

COc1cc(C2c3cc4c(c(O)c3CC(CO)C2C(=O)O)OCO4)cc(OC)c1O (stereo not given)
active: Potency (HEK293) 2.24 µM | Potency (KB-3-1) 2 µM | Potency (NIH3T3) 2.82 µM | Potency (Es-2) 3.55 µM | Potency (Hek293T) 3.98 µM

NC(=O)Nc1cc(-c2cccc(F)c2)sc1C(=O)NC1CCCNC1 (stereo not given)
inactive: max response (HEK293) -108%
active: Potency (KB-3-1) 0.58 µM | Potency (NIH3T3) 0.517 µM | Potency (Hek293T) 0.447 µM

CC(Oc1cc(-n2cnc3ccc(CN4CCN(C)CC4)cc32)sc1C(N)=O)c1ccccc1C(F)(F)F (stereo not given)
active: Potency (HEK293) 1.3 µM | Potency (KB-3-1) 0.651 µM | Potency (NIH3T3) 8.2 µM | Potency (C33A) 8.91 µM | Potency (Es-2) 7.94 µM | Potency (HeLa) 3.55 µM | Potency (JEG-3) 5.62 µM

CCNC(=O)Nc1ccc(-c2nc3c(c(N4CCOC[C@@H]4C)n2)CCN(c2ncccn2)C3)cc1
active: Potency (HEK293) 0.184 µM | Potency (KB-3-1) 0.291 µM | Potency (NIH3T3) 1.03 µM | Potency (Hek293T) 1 µM
inactive: Potency (JEG-3)

CN(C)c1nc(NC2CCC(NCCc3ccc(Br)cc3OC(F)(F)F)CC2)nc2ccccc12 (stereo not given)
active: Potency (HEK293) 5.17 µM | Potency (KB-3-1) 4.61 µM | Potency (NIH3T3) 4.11 µM | Potency (CAOV3) 3.98 µM | Potency (Hek293T) 25.1 µM | Potency (JEG-3) 20 µM

CN1CCN(Cc2ccc(-c3cnc4[nH]cc(-c5ccc6[nH]ccc6c5)c4c3)cc2)CC1
active: Potency (HEK293) 6.51 µM | Potency (KB-3-1) 9.2 µM | Potency (NIH3T3) 14.6 µM | Potency (CAOV3) 22.4 µM | Potency (Es-2) 22.4 µM | Potency (HeLa) 31.6 µM

CC1=C(C(=O)O[C@@H]2O[C@H](COC3OCC(O)C(O)C3O)[C@@H](O)[C@H](O)[C@H]2O)C(C)(C)CCC1 (stereo not given in full)
inactive: max response (HEK293) -9.72% | max response (KB-3-1) -5.04% | max response (NIH3T3) -7.14% | Potency (CAOV3) | Potency (CASKI) | Potency (Es-2) | Potency (HeLa) | Potency (Hek293T) | Potency (JEG-3)

C[C@@H]1C[C@H]2O[C@@H]2/C=C\C=C\C(=O)Cc2c(Cl)c(O)cc(O)c2C(=O)O1
active: Potency (HEK293) 0.0873 µM | Potency (KB-3-1) 1.1 µM | Potency (NIH3T3) 1.74 µM
inactive: activity change, negative = cytotoxicity (CASKI) -0.527% [at 11.6 µM]

Cc1cc(C)c(Nc2ccnc(Nc3ccc(C#N)cc3)n2)c(C)c1
active: Potency (HEK293) 5.17 µM | Potency (KB-3-1) 20.6 µM | Potency (NIH3T3) 13 µM
inactive: Potency (JEG-3)

CCOc1cc(N2CCC(O)CC2)ccc1Nc1ncc2c(n1)N(C1CCCC1)CCC(=O)N2C
inactive: Potency (C33A) | Potency (JEG-3)
active: Potency (HEK293) 5.8 µM | Potency (KB-3-1) 7.31 µM | Potency (NIH3T3) 4.11 µM

Cc1cccc(/C=N/Nc2cc(N3CCOCC3)n3nc(-c4ccncc4)cc3n2)c1
active: Potency (HEK293) 5.8 µM | Potency (NIH3T3) 0.651 µM | Potency (CAOV3) 8.91 µM
inactive: max response (KB-3-1) -17.8%
